Assay outcomes as filed in PubChem BioAssay.
Rows were chosen to be rich in hits. Some 11% of all compounds tested hit in one or more screens of this group.
HP1b binding inh – inhibitors of HP1-beta chromodomain binding to methylated histone tails. AlphaScreen HP1-beta / biotin-H3K9me3 peptide binding. Potency, µM (series often up to 114 µM), for the others: at the top dose activity change, negative = inhibition, most hits filed as inhibitors. 0.56% of 390,000 active. AID 540317; further: potency means the concentration at half of the fitted maximal effect; nearly all actives have a fitted effect of over 70% in size
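AlphaScreen: HP1-beta (50 nM) preformed 30 min with biotin-H3(1-18)K9me3 peptide (50 nM) in PBS pH 7.4, 0.01% Tween-20. Compound added for 30 min at RT, then streptavidin donor/nickel chelate acceptor beads (10 ug/mL) for 30 min.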
BAZ2B block – inhibitors of human BAZ2B bromodomain | Q9UIF8 | AlphaScreen BAZ2B-H3K14Ac peptide displacement | Potency, µM (highest dose often 114 µM), for the others: top-dose activity change, negative = inhibition, hits mostly inhibitors | 4.4% of 360,000 active; further: potency means the concentration at half of the fitted maximal effect; on the % scale 0 is the no-effect control and ±100 the full control effect; nearly all actives have a fitted effect of over 60% in size
Target sequence (Q9UIF8 whole entry, looked up): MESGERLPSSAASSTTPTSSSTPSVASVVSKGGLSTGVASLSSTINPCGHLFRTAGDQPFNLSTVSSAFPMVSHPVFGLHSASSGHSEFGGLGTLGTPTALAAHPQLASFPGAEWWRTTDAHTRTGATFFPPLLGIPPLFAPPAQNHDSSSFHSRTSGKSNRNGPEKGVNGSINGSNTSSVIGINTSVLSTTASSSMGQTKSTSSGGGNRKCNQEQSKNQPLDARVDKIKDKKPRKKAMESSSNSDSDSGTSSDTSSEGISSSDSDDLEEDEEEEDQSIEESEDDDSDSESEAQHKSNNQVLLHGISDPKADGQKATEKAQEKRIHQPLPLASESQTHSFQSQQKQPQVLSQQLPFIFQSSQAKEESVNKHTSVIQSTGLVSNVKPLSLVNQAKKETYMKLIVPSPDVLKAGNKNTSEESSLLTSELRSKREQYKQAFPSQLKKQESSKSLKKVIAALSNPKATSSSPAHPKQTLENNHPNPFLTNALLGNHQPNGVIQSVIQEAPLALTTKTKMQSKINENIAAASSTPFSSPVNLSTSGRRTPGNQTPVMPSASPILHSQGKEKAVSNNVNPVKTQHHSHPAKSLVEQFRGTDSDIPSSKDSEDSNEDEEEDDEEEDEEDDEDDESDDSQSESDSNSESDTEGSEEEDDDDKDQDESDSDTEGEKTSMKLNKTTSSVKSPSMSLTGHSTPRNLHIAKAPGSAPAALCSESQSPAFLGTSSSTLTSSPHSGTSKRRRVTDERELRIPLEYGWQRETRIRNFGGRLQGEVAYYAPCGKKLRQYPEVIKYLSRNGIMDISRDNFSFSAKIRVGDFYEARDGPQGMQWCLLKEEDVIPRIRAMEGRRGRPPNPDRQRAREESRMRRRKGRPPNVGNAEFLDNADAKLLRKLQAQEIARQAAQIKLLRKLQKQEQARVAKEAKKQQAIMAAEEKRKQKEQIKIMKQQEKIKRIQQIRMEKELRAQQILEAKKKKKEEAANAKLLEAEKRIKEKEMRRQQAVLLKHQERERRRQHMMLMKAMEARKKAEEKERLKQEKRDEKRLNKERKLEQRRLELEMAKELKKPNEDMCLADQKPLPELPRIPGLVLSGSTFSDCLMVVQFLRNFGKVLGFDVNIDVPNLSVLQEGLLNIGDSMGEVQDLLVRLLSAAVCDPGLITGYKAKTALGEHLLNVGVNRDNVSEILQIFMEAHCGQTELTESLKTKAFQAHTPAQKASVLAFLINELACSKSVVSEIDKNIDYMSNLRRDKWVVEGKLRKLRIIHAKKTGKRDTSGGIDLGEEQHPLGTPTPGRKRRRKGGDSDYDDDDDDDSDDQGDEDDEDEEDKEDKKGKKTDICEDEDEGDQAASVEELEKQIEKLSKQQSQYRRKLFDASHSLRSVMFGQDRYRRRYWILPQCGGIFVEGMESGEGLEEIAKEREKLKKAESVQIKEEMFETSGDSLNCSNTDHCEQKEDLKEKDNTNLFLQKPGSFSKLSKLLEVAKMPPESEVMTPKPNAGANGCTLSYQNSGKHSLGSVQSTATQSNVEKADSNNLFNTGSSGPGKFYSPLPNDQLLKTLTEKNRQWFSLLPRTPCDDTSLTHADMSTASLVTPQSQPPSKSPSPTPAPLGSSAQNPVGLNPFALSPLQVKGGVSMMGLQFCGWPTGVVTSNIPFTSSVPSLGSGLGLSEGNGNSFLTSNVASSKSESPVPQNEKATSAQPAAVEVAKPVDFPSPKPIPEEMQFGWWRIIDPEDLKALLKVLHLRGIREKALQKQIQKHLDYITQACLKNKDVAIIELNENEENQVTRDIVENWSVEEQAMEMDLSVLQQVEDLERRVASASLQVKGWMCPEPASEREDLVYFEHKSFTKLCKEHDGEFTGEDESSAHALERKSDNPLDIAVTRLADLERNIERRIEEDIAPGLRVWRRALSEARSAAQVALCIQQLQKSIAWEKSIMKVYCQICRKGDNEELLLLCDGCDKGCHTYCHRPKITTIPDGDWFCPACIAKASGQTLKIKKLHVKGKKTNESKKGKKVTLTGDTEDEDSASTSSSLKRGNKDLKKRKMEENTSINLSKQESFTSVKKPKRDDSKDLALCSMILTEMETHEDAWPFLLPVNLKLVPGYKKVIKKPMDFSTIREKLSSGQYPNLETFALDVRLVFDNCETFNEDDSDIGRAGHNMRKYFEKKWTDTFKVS
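AlphaScreen displacement: compounds (up to 110uM) incubated 30 min at room temperature with a preformed 50 nM BAZ2B/50 nM biotinylated H3K14Ac peptide complex in PBS pH 7.4 with Tween-20. Donor and acceptor beads at 10 ug/mL final added, 20 min light-protected before reading.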
G9a inh – G9a (human) methyltransferase inhibition. Q96KQ7. G9a H3K9 monomethylation, AlphaScreen, 2 h. Potency, µM (highest dose often 102 µM), for inactives: top-dose activity, negative = inhibition, actives largely listed as inhibitors. 8.8% of 350,000 active. AID 504332; further: potency means the concentration at half of the fitted maximal effect; on the % scale 0 is the no-effect control and ±100 the full control effect; nearly all actives have a fitted effect of over 75% in size
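AlphaScreen detection with an anti-monomethyl H3K9 antibody quantified product after a 2 h room-temperature reaction containing 500 nM biotinylated H3K9 peptide, 20 µM SAM and 20 nM enzyme, which had been preincubated 15 min with compound.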
L3MBTL1 block – inhibitors of human L3MBTL1; AlphaScreen L3MBTL1–H3K9me1 peptide binding; Potency, µM (titrated, usually from 57.1 µM), without a hit: top-dose activity, negative = inhibition, hits mostly inhibitors; 0.66% of 230,000 active; further: potency means the concentration at half of the fitted maximal effect; on the % scale 0 is the no-effect control and ±100 the full control effect; nearly all actives have a fitted effect of over 60% in size
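AlphaScreen assay: L3MBTL1 (50 nM final) was preincubated 30 min at room temperature with biotinylated H3(1-15)K9me1 peptide (75 nM final), then 30 min with library compounds; streptavidin donor and nickel chelate acceptor beads (10 ug/mL final) added, 30 min dark.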
PI5P4Ka inh – PI5P4K alpha (human) kinase inhibition; P48426; 1.2% of 330,000 active; PI5P4Kalpha enzyme, ADP-Glo luminescence, 60 min; hits give low values; max response, %; active means max response of -50% or lower; inconclusive means between -30% and -50%; inactive means -30% or higher; further: value at the top dose of about 77 µM; on the % scale 0 is the no-effect control and ±100 the full control effect
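PI5P4Kalpha ADP-Glo assay; 5 microM ATP final; 60 min RT reaction; HEPES pH 7.4/EGTA/CHAPS, 5% DMSO; controls lacking substrate or enzyme; luminescent end-point.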
JMJD2A Tudor inh – inhibitors of human JMJD2A Tudor domain. O75164. AlphaScreen JMJD2A-Tudor / H3K4me3 peptide binding. Potency, µM (titrated, usually from 114 µM), without a hit: at the highest dose activity change, negative = inhibition, usual class: inhibitors. 4.4% of 390,000 active; further: potency means the concentration at half of the fitted maximal effect; on the % scale 0 is the no-effect control and ±100 the full control effect; nearly all actives have a fitted effect of over 50% in size
Starred values were filed as active, the others as inactive; u = inconclusive; x = no result shown; ! = not active in a repeat; [ ] = remark or other dose. Unless noted, the call rests on the fitted dose curve; in most records, active means well fitted inhibition curve with a large enough effect; inconclusive means small, poorly fitted or top-dose-only effect; inactive means no such curve, though single readings can be large or run the other way.

SMILES | HP1b binding inh | BAZ2B block | G9a inh | L3MBTL1 block | PI5P4Ka inh | JMJD2A Tudor inh
Cc1c(C2=CCN(S(=O)(=O)c3ccc(CC(C)C)cc3)CC2)c2ccccc2n1CC(=O)N1CCCC1 | 19% | -25% | u | x | x | -26%
Brc1cccc(Nc2nc(-c3cccnc3)cs2)c1 | 38% | -1% | x | -2% | -1 | -12%
CC(=O)N1CCC2(CC1)CCN(c1ncccn1)CC2 | x | x | -7%[12.7 µM] | x | x | x
COc1cc2c(cc1OC)C(c1ccc(-c3ccc(Cl)c(Cl)c3)o1)=NCC2 | u | u | 14µM* | x | x | 18µM*
COc1ccccc1CNC(=O)c1ccc(N2CCCC2)c(NC(=O)NCc2ccccc2)c1 | 28% | -15% | 7%[12.7 µM] | x | x | -6%
O=C(COc1cccc2cccnc12)NNC(=O)Nc1ccccc1 | 31% | -29% | -1% | -4%[11.4 µM] | 0 | -8%
C=C(C)[C@@H]1C2=CC(C(=O)OC)=C(C[C@@H](C(=C)C)[C@H]3O[C@H]3C3=C[C@H]1OC3=O)O2 | 56% | x | x | x | x | -5%
N#Cc1cccc(-c2nc3cnc(Oc4cccc(Cl)c4)nc3n(C3CC3)c2=O)c1 | x | x | -2%[0.501 µM] | x | x | x
CC(=O)c1cccc(NC(=S)NC(=O)c2cccc(C)c2)c1 | -14% | -37% | 25µM* | -5% | -3 | u
O=C(NC1CC(=O)N(c2ccccc2)C1)c1cc2ccccc2o1 (centres undefined) | 24% | 4% | -5%[59 µM] | x | x | 6%
NC(=O)CC[C@@H]1NC(=O)[C@@H]2CCCN2C(=O)c2cc([N+](=O)[O-])cc(I)c2NCCCC[C@@H](C(=O)NC(CC(=O)O)C(N)=O)NC1=O (some centres undefined) | 42% | -25% | 56µM* | 1% | 3 | -22%
COc1cc(OC)cc(-c2sc3ccc(OC)cc3c2-c2ccc(OCCN3CCCCC3)cc2)c1 | -32% | x | x | -2% | 18 | 20µM*
CCN(CC)C(=O)C1CCCN(C/C=C/c2ccccc2[N+](=O)[O-])C1 (centres undefined) | u | u | 35µM* | -1% | -8 | 3.2µM*
Cc1ccc(-c2nc3ccccn3c2Nc2ccc3c(c2)OCCO3)o1 | u | 45µM* | 13µM* | x | x | 50µM*
COc1ccc(S(=O)(=O)NCCc2sc(-c3cccnc3)nc2C)cc1OC | 9%[57 µM] | 5% | 1%[59 µM] | x | x | -19%
Cc1ccc(NC(=O)[C@@H]2CCCN2C(=O)[C@@H]2Cc3ccccc3CN2)c(C)c1 | 37% | -17% | 50µM* | x | 7 | -10%
CCOc1cc(N2CCOCC2)c(OCC)cc1NC(=O)Cc1ccccc1 | 3% | u | x | -11% | -4 | -31%
CN(CC(=O)O)Cc1nc2ccccc2[nH]1 | 32% | 20µM* | 1.3µM* | x | x | -71%
CC(=O)c1cc(C(=O)Nc2cc(C)cc(C)c2)c2ccccn12 | 23% | -1% | -29%[59 µM] | x | x | -6%
Cc1csc(SCc2ccccc2C(=O)O)n1 | 70% | -27% | -2%[59 µM] | 4% | 1 | -31%
Cc1ccc(-c2nc(CS(=O)CC(=O)NCc3ccc4c(c3)OCO4)c(C)o2)cc1 (centres undefined) | 32% | -32% | u | 4% | -4 | -26%
CCN(CC)C(=O)c1sc2c(c1C)c(=O)n(-c1ccc(C)c(C)c1)c(=O)n2Cc1cc(=O)n2c(C)cccc2n1 | 49% | -4% | 2%[59 µM] | x | x | -1%
CN1CCc2c(sc3c2C(=O)NC(c2ccccn2)N3)C1 (centres undefined) | 36% | 45µM* | 25µM* | u | x | 20µM*
O=S(=O)(c1cccc2c(Cl)cccc12)N1CCCNCC1 | x | x | 19µM*! | x | x | x
CCn1c(C)cc2c(c1=O)C(c1ccncc1)C(C#N)=C(N)O2 (centres undefined) | 33% | 6% | 40µM* | 3% | -3 | 2%
SMILES | HP1b binding inh | BAZ2B block | G9a inh | L3MBTL1 block | PI5P4Ka inh | JMJD2A Tudor inh
CCc1ccccc1NC(=O)CN1C(=O)c2ccccc2Sc2ncccc21 | 23% | u | -22%[59 µM] | x | x | -10%
O=C(NNC(=S)Nc1cccc(Cl)c1)c1ccccc1 | 19% | -9% | 35µM* | x | 0 | -21%
O=C(c1cccc(OC2CCN(C3CCCC3)CC2)c1)N1CCCCCCC1 | 38% | -8% | -37% | -1% | 1 | -2%
COCCOC(=O)C(CC(=O)O)NCc1ccco1 (centres undefined) | -8% | -7% | x | 14% | 1 | u
CN(C(Cc1ccc(OS(=O)(=O)c2cccc3cnccc23)cc1)C(=O)N1CCN(c2ccccc2)CC1)S(=O)(=O)c1cccc2cnccc12 (centres undefined) | x | x | 16µM*! | x | x | x
Cc1ccc(NC(=O)CC2Oc3ccccc3NC2=O)cc1C (centres undefined) | 47% | -15% | 6%[59 µM] | x | x | -15%
NC(N)=N/N=C(\N=Nc1ccccc1)c1ccc(Cl)cc1 | u | x | x | x | -9 | 22µM*
COC(=O)c1ccccc1NC(=O)N1CCN(c2ccc(OC)cc2)CC1 | u | u | 40µM* | u | 2 | u
COc1ccc(-c2nc3cnc(OC)nc3n(C3CC3)c2=O)cc1 | x | x | -8%[12.7 µM] | x | x | x
CCCC(=O)Nc1c2c(nc3ccccc13)N(c1ccccc1)CC2 | 33% | 13% | -3% | x | -1 | 13%
C[n+]1ccccc1Nc1cc([N+](=O)[O-])ccc1N | 22% | u | 11µM* | 2% | 3 | -7%
CCOC(=O)c1c(NC(=O)COc2ccc(CC)cc2)sc2c1CCCC2 | 43% | 12% | -3%[59 µM] | x | x | 14%
CCOCCCn1c(=S)[nH]c2ncccc2c1=O | 55% | -13% | 56µM* | 0% | -6 | 22µM*
Cc1ccc2nc3ccc(N4CCCC4)nn3c(=O)c2c1 | 44% | -1% | 10%[59 µM] | 6% | -6 | 3%
CCOC(=O)C1CCCCN1Cc1ccccc1C(F)(F)F (centres undefined) | u | 7% | 50%[59 µM] | 1% | x | 4.5µM*
COc1ccc(CCNC(=O)Cn2nc(-c3ccc(Cl)cc3)ccc2=O)cc1OC | 6% | 0% | -4%[59 µM] | x | x | -21%
O=C(NNc1cccc(Cl)c1)c1cccnc1Oc1ccccc1 | 36% | -5% | 16µM* | -11% | -3 | 5%
Cc1occc1-c1nnc(SCC(=O)c2c[nH]c3ccccc23)n1C | -26% | -22% | 40µM* | -6% | -2 | 56µM*
O=C(O)c1cc(NN=C2c3ccccc3-c3ccccc32)ccc1Cl | -6%[57 µM] | u | 45µM* | x | 1 | -33%
CC(=O)c1sc2c(c1C)c(=O)n(-c1ccc(Cl)cc1)c(=O)n2Cc1ccc(Cl)cc1 | 17% | 6% | 6%[59 µM] | x | x | 0%
O=C(Nc1ccc(N2CCOCC2)cc1)C1=NN(c2ccccc2)C(=O)CC1 | 8% | -34% | 45µM* | 4% | 1 | -19%
CCC(c1n[nH]c(=S)n1-c1ccccc1)N(C)C (centres undefined) | 26% | -23% | 8.9µM* | 3% | 1 | 32µM*
CC(=O)NC(=S)NNC(=O)COc1ccc([N+](=O)[O-])cc1 | -1% | 8% | 8.9µM* | x | 2 | -18%[11.4 µM]
